Data published in PubChem BioAssay (NCATS).
“And” between values parts separate entries of the source, which are not always exact repeats. Identical values can stand only once. Records with an inconclusive call do not appear. The source made the active and inactive calls. The call rests on the fitted dose curve; in most records, active means well fitted inhibition curve with a large enough effect; inconclusive means small, poorly fitted or top-dose-only effect; inactive means flat fitted curve, though single readings scatter.

Experiments:
[1] = tested on: CRL-7250; experiment: Cytotoxic Profiling of Annotated Libraries Using Quantitative High-Throughput Screening (AID 1296008); details: Five cell lines viability, CellTiter-Glo ATP luminescence, 48-72 h; max response: active compounds read low; on max response: on the % scale 0 is the no-effect control and ±100 the full control effect
In short: (§1)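 Cytotoxicity was measured as CellTiter-Glo ATP luminescence, read after 10 min at room temperature. Compound treatment of the cells lasted 48 or 72 hr at 37 degrees Celsius in a qHTS format.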

[2] = tested on: HEK293; experiment: as above; details: Five cell lines viability, CellTiter-Glo ATP luminescence, 48-72 h; max response: active compounds read low
In short: as §1

[3] = tested on: HaCat; experiment: as above; details: Five cell lines viability, CellTiter-Glo ATP luminescence, 48-72 h; max response: active compounds read low
In short: as §1

[4] = tested on: KB-3-1; experiment: as above; details: Five cell lines viability, CellTiter-Glo ATP luminescence, 48-72 h; max response: active compounds read low
In short: as §1

[5] = tested on: NIH3T3; experiment: as above; details: Five cell lines viability, CellTiter-Glo ATP luminescence, 48-72 h; max response: active compounds read low
In short: as §1

[6] = tested on: MCC-13; experiment: qHTS assay to identify novel small-molecules to repurpose for Merkel cell carcinoma treatment (AID 1296009); details: MCC and control cell lines, CellTiter-Glo viability, 72 h; series mostly up to 46 µM
In short: (§2)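 72 hr, 37 degree celsius; NPC 8-pt / MIPE 11-pt dose response; compound pinned in DMSO; CellTiter-Glo, 10 min RT, luminescence; normalized to no-cell and DMSO controls.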

[7] = tested on: MKL-1; experiment: as above; details: MCC and control cell lines, CellTiter-Glo viability, 72 h; series mostly up to 46 µM
In short: as §2

[8] = tested on: P94_40; experiment: qHTS profiling for inhibitors of Plasmodium falciparum proliferation (AID 504749); details: P. falciparum in erythrocytes, SYBR Green DNA, 72 h; series mostly up to 28.7 µM
In short: (§3)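 Infected RBCs, 0.3% parasitemia/2.5% Hct final; cpd 72 h, 37 C, 5% CO2; lysis buffer with saponin/triton/SYBR Green I, o/n RT dark; FI 485/535; norm. to artemisinin (0.29 uM) and DMSO.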

[9] = tested on: PAD; experiment: as above; details: P. falciparum in erythrocytes, SYBR Green DNA, 72 h; series mostly up to 28.7 µM
In short: as §3

[10] = tested on: PC15; experiment: as above; details: P. falciparum in erythrocytes, SYBR Green DNA, 72 h; series mostly up to 28.7 µM
In short: as §3

[11] = tested on: PC26; experiment: as above; details: P. falciparum in erythrocytes, SYBR Green DNA, 72 h; series mostly up to 28.7 µM
In short: as §3

[12] = tested on: PC49; experiment: as above; details: P. falciparum in erythrocytes, SYBR Green DNA, 72 h; series mostly up to 28.7 µM
In short: as §3

[13] = tested on: SC27B; experiment: as above; details: P. falciparum in erythrocytes, SYBR Green DNA, 72 h; series mostly up to 28.7 µM
In short: as §3

[14] = tested on: TAB109; experiment: as above; details: P. falciparum in erythrocytes, SYBR Green DNA, 72 h; series mostly up to 28.7 µM
In short: as §3

[15] = tested on: TAB113; experiment: as above; details: P. falciparum in erythrocytes, SYBR Green DNA, 72 h; series mostly up to 28.7 µM
In short: as §3

[16] = tested on: TAB165; experiment: as above; details: P. falciparum in erythrocytes, SYBR Green DNA, 72 h; series mostly up to 28.7 µM
In short: as §3

[17] = tested on: W2; experiment: as above; details: P. falciparum in erythrocytes, SYBR Green DNA, 72 h; series mostly up to 28.7 µM
In short: as §3

[18] = tested on: HACAT; experiment: qHTS assay to identify novel small-molecules to repurpose for Merkel cell carcinoma treatment (AID 1296009); details: MCC and control cell lines, CellTiter-Glo viability, 72 h; at 44.8 µM (top of the series) unless noted
In short: as §2

[19] = tested on: MCC-26; experiment: as above; details: MCC and control cell lines, CellTiter-Glo viability, 72 h; series mostly up to 46 µM
In short: as §2

[20] = tested on: HEK293T; experiment: as above; details: MCC and control cell lines, CellTiter-Glo viability, 72 h; at 44.8 µM (top of the series) unless noted
In short: as §2
Further: nearly all actives have a fitted effect of over 60% in size.
Potency means the concentration at half of the fitted maximal effect.

CC(C)n1nc(-c2cc3cc(O)ccc3[nH]2)c2c(N)ncnc21
active: Potency [1] 376 nM and 461 nM | Potency [2] 1.33 µM and 1.46 µM | Potency [3] 23.1 µM | Potency [4] 1.3 µM | Potency [5] 2.37 µM and 1.16 µM | Potency [6] 16.8 µM | Potency [7] 10.6 µM

CCC(C(=O)OCCN(CC)CC)c1ccccc1 (configuration not stated)
inactive: Potency [8] | Potency [9] | Potency [10] | Potency [11] | Potency [12] | Potency [13] | Potency [14] | Potency [15] | Potency [16] | outcome [1] | max response [2] 3.62% | outcome [3] | max response [4] -12.7% | max response [5] -17.3% | outcome [18] | Potency [6] | Potency [19] | Potency [7]
active: Potency [17] 15.1 µM

CCCC(=O)O[C@]1(C(=O)CO)CC[C@H]2[C@@H]3CCC4=CC(=O)CC[C@]4(C)[C@H]3[C@@H](O)C[C@@]21C
inactive: max response [1] -24.4% | outcome [2] | max response [3] -4.75% | max response [4] 1.39% | max response [5] -4.28% | outcome [20] | Potency [6] | Potency [7]

COc1cc(OC)cc(OC)c1
inactive: Potency [8] | Potency [9] | Potency [10] | Potency [11] | Potency [12] | Potency [13] | Potency [14] | Potency [15] | Potency [16] | Potency [17] | max response [1] -8.4% | max response [2] 0.846% | max response [3] 4.71% | max response [4] -2.29% | max response [5] -4.81% | Potency [6] | Potency [7]

COCc1c(C(C)C)nc(C(C)C)c(/C=C/[C@@H](O)C[C@@H](O)CC(=O)O)c1-c1ccc(F)cc1
inactive: Potency [8] | Potency [9] | Potency [10] | Potency [11] | Potency [12] | Potency [14] | Potency [15] | Potency [16]
active: Potency [1] 0.0596 µM | Potency [2] 0.531 µM | Potency [3] 0.841 µM | Potency [4] 1.84 µM | Potency [5] 2.37 µM | Potency [6] 1.19 µM | Potency [7] 0.75 µM

CCCCCCC[N+](CC)(CC)CCCCc1ccc(Cl)cc1
inactive: max response [4] -16.1% | Potency [6] | Potency [19]
active: Potency [8] 2 µM | Potency [9] 3.98 µM | Potency [10] 1.58 µM | Potency [11] 2.03 µM | Potency [12] 3.16 µM | Potency [13] 2.82 µM | Potency [14] 2 µM | Potency [15] 2.24 µM | Potency [16] 2 µM | Potency [17] 1.61 µM | Potency [1] 7.5 µM | Potency [2] 6.68 µM | Potency [7] 0.596 µM

C[n+]1c2cc(N)ccc2cc2ccc(N)cc21 (tested in a mixture with another compound)
active: Potency [1] 6.68 µM | Potency [2] 3.35 µM | Potency [6] 11.9 µM | Potency [19] 15 µM | Potency [7] 2.99 µM

CC1(C)O[C@@H]2C[C@H]3[C@@H]4C[C@H](F)C5=CC(=O)C=C[C@]5(C)[C@H]4[C@@H](O)C[C@]3(C)[C@]2(C(=O)CO)O1
inactive: max response [1] -27.4% | max response [2] -23.8% | max response [5] -4.68% | Potency [6] | Potency [19] | Potency [7]

C=C1C(=C/C=C2\CCC[C@]3(C)[C@@H]([C@H](C)/C=C/[C@@H](O)C4CC4)CC[C@@H]23)C[C@@H](O)C[C@@H]1O
inactive: outcome [1] | outcome [3] | max response [4] 29.7% | max response [5] -35.8% | outcome [18] | Potency [6] | Potency [19]

C[C@@H]1C[C@H]2[C@@H]3CCC4=CC(=O)C=C[C@]4(C)[C@@]3(F)[C@@H](O)C[C@]2(C)[C@H]1C(=O)CO
inactive: Potency [8] | Potency [10] | Potency [12] | Potency [13] | Potency [14] | Potency [15] | max response [1] -8.13% | max response [3] -8.02% | max response [4] 11.3% | max response [5] -2.44% | Potency [6] | Potency [7]

c1ccc(OCc2ccc(CCCN3CCOCC3)cc2)cc1
inactive: Potency [8] | Potency [9] | Potency [10] | Potency [13] | Potency [14] | Potency [15] | Potency [16] | max response [1] -18% | max response [3] 1.82% | max response [4] 2.12% | Potency [6] | Potency [19] | Potency [7]

COc1ccc(CN2CCN(C(c3ccc(F)cc3)c3ccc(F)cc3)CC2)c(OC)c1OC
active: Potency [8] 7.08 µM | Potency [9] 8.91 µM | Potency [11] 12 µM | Potency [13] 10 µM | Potency [14] 11.2 µM | Potency [15] 8.91 µM | Potency [16] 7.08 µM | Potency [17] 3.38 µM
inactive: outcome [1] | max response [3] -19.9% | outcome [3] | max response [4] 6.7% | max response [5] 1.96% and 2.43% | outcome [18] | Potency [6] | Potency [19]

CC(=O)Oc1ccc(C(c2ccc(OC(C)=O)cc2)c2ccccn2)cc1
active: Potency [12] 7.08 µM
inactive: Potency [8] | Potency [9] | Potency [10] | Potency [11] | Potency [13] | Potency [14] | Potency [15] | Potency [16] | Potency [17] | max response [1] -7.93% | max response [3] -0.175% | max response [4] -5.6% | max response [5] -2.66% | Potency [6] | Potency [7]
